Measured values published in PubChem BioAssay AID652039 (The Scripps Research Institute Molecular Screening Center, 2013).
About 3,300 (0.89%) of roughly 370,000 compounds were called active.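 Rule for the calls: active = activation above the mean of all tested compounds plus 3 SD, computed per campaign excluding outliers beyond control limits (cut at about 13% in these data); inactive = the rest.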 The entries come from a sample that favours actives as a whole.

The compounds below were run against Kallikrein-7 (Homo sapiens) (UniProt P49862) (assay: activation of human kallikrein-7 proenzyme – biochemical, fluorescence intensity, primary screen (AID 652039)). Settings: purified proKLK7, EDANS-DABCYL substrate fluorescence; at 7 µM; hits give high values; 100% is mature enzyme control, 0% vehicle.
Sequence of Kallikrein-7 (Homo sapiens) (P49862 whole entry, looked up): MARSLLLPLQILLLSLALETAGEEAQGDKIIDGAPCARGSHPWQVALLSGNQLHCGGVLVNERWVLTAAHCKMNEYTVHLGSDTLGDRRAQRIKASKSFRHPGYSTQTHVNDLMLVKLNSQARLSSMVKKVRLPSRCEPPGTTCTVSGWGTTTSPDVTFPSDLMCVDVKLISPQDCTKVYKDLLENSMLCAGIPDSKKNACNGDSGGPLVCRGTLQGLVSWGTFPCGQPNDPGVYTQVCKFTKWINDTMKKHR

| Compound | activation |
| --- | --- |
| CCC(CO)Nc1cccc2c1S(=O)(=O)N(Cc1cn(Cc3ccccc3C(F)(F)F)nn1)Cc1ccccc1O2 (stereo not given) | 0.4% (inactive) |
| CC(c1ccc(N)cc1)c1cn(C)c2ccccc12 (stereo not given) | 0.46% (inactive) |
| COc1ccc(OCC(=O)N2CCN(C(=O)c3cccs3)CC2)cc1 | 0.07% (inactive) |
| CCOc1ccccc1NC(=O)NC1CCCCCCC1 | 0.05% (inactive) |
| COc1cccc(CSc2nnc(-c3cccnc3)n2Cc2ccccc2)c1 | -0.18% (inactive) |
| CN(C)c1cc(-c2ccc(F)cc2)oc(=O)c1Cl | -0.37% (inactive) |
| CCc1cc(=O)oc2cc(C)cc(OC(C)C(=O)O)c12 (stereo not given) | 3.59% (inactive) |
| C[C@H](C(=O)N(C)c1ccccc1)[C@@H](O)c1ccc(Cl)cc1 | 0.11% (inactive) |
| CCC(=O)Nc1ccc2c(c1)C(=O)N(C)[C@@H]1CC[C@@H](CC(=O)NCCc3ccccc3)O[C@H]1CO2 | -0.14% (inactive) |
| C=CCN1[C@@H](Cc2ccccc2)COc2cccc(N3CCSCC3)c2S1(=O)=O | 0.85% (inactive) |
| Cc1cc(=O)oc2c3c(cc(OCC(=O)NCCC(=O)N[C@@H](C)C(=O)O)c12)OC(C)(C)CC3 | 47.4% (active) |
| O=C(NCCN1CCN(Cc2ccccc2)CC1)c1cc2c(=O)[nH]c3ccccc3c2s1 | -1.14% (inactive) |
| CCc1nnc(NC(=O)CSc2nc3ccccc3c(=O)n2CCCOC)s1 | 0.09% (inactive) |
| COCc1c(N)c(C)nc(Cl)c1C#N | -1.78% (inactive) |
| CC(CN1CCOCC1)OC(=O)c1ccc(C(C)(C)C)cc1 (stereo not given) | 0.72% (inactive) |
| COc1ccc([C@H]2OC(=O)C[C@H]2C(=O)N2CCN(c3ccccc3F)CC2)cc1OC | -0.74% (inactive) |
| Cc1cccc(N(C)C(=O)c2cc3c(=O)[nH]c4ccc(C)cc4c3s2)c1 | -0.34% (inactive) |
| COc1ccc(C(=O)CSc2nnc(-c3cnccn3)n2-c2ccc(C)cc2)cc1 | 0.34% (inactive) |
| Cc1ccccc1NC(=O)Cn1nnc(-c2ccccc2F)n1 | -0.28% (inactive) |
| CC(C)(C)OC(=O)NCCc1ccccc1/C=C/S(=O)(=O)NCc1ccc(F)cc1 | -0.22% (inactive) |
| CCOc1c2ccc(C(=O)NCc3ccc4c(c3)OCO4)cc2nn1C | 16.6% (active) |
| COc1cccc(-c2nnc(N(C)C(=O)c3ccno3)s2)c1 | 0.14% (inactive) |
| CC(=O)O[C@@]1(C(C)=O)CCC2[C@H]3C=C(C)C4=CC(=O)CC[C@@]4(C)C3CC[C@]21C (stereo not given in full) | 0.5% (inactive) |
| CCOCCCNC(=O)c1cn(CC(C)C)c(=O)c2c1c1ccccc1n2C | -1.85% (inactive) |
| COCc1cc(=O)[nH]c2cc(NC(=O)C(F)(F)F)c(C)cc12 | 466% (active) |
| C=CS(=O)(=O)N(Cc1nnn(Cc2ccccc2)c1Br)[C@H](C(=O)OC)C(C)C | -0.36% (inactive) |
| Clc1ccc(-n2c(SC/C=C/c3ccccc3)nnc2-c2ccco2)cc1 | 0.14% (inactive) |
| O=C(CSc1nnc(-c2ccccc2)n1Cc1ccco1)Nc1ccccc1-c1ccccc1 | 0.13% (inactive) |

| Compound | activation |
| --- | --- |
| CC(C)CNc1cccc2c1S(=O)(=O)N(Cc1cn(Cc3ccc(Cl)cc3)nn1)Cc1ccccc1O2 | -9.81% (inactive) |
| Cc1ccccc1NC(=O)C1CCN(c2ncccn2)CC1 | 0.11% (inactive) |
| Clc1ccc(C(Cn2ccnc2)OCc2ccsc2Cl)c(Cl)c1 (stereo not given) | 0.44% (inactive) |
| O=C(c1cccc(N2CCCC2=O)c1)N1CCOCC1 | -0.32% (inactive) |
| CCCCCCCCNS(=O)(=O)/C=C/c1cc(C)ccc1CNC(=O)OC(C)(C)C | 0.37% (inactive) |
| CCCCCC(=O)Nc1ccc(S(=O)(=O)Nc2ccc(Cl)nn2)cc1 | -0.08% (inactive) |
| COc1ccc(CCNC(=O)CSc2nc3c([nH]2)c(=O)n(C)c(=O)n3C)cc1 | 0.4% (inactive) |
| CNc1cncc(-c2ccc(NS(C)(=O)=O)cc2)n1 | 128% (active) |
| Cc1ccc(C2Nc3ccccc3C(=O)N2CCN2CCNC2=O)cc1 (stereo not given) | 39.3% (active) |
| CCN(CC(=O)Nc1c(F)cccc1F)C(=O)c1cnc(C)cn1 | -0.38% (inactive) |
| CC(C)c1ccc(C2C(C#N)=C(N)Oc3c2oc(CO)cc3=O)cc1 (stereo not given) | 0.31% (inactive) |
| COc1cc2c(cc1OC)C(C(C)C)=NC(C)(C)C2 | 85.2% (active) |
| Cc1ccc2nc3c(cc(C(=O)NCCc4ccccc4)c(=N)n3CC3CCCO3)c(=O)n2c1 (stereo not given) | 25.4% (active) |
| C=CCN1C(=O)[C@H](CC(=O)N2CCN(C(=O)OCC)CC2)[C@@]2(C(=O)OCC)CCCC=C12 | -0.4% (inactive) |
| CCCCCn1c(=O)c(C(=O)OCC)c(Cl)c2ccccc21 | 27.6% (active) |
| COc1ccc(CNC(=O)C(C)n2nc(C)c3c(C)n(-c4ccccc4)nc3c2=O)c(OC)c1 (stereo not given) | 0.01% (inactive) |
| Cc1ccc(Cn2cc(COC(=O)N(C)Cc3ccccc3)nn2)cc1 | 0.39% (inactive) |
| CC[C@@H](C)[C@H](NC(=O)CCc1c(C)c2cc3c4c(oc3c(C)c2oc1=O)CCCC4)C(=O)O | -2.12% (inactive) |
| O=C(CCCCCN1C(=O)C2C3C=CC(C3)C2C1=O)Nc1ccccn1 (stereo not given) | 0.09% (inactive) |
| O=C(CSc1nc2ccccc2s1)NN=Cc1ccc(O)cc1O | -0.66% (inactive) |
| COC(=O)Cc1cc(=O)oc2c(C)c(O)ccc12 | 66% (active) |
| CCOc1ccc(N2C(=O)CC(N(O)c3ccccc3)C2=O)cc1 (stereo not given) | 95.9% (active) |
| OCCNc1nc2ccccc2n1-c1ncnc2sc3c(c12)CCC3 | -0.67% (inactive) |
| CN(C(=O)c1ccccn1)c1nnc(-c2ccccn2)s1 | 26.2% (active) |
| CCCN(CCC)C(=S)Nc1cc(C(=O)OC)ccc1C(=O)OC | 0.15% (inactive) |
| N[C@@H](Cc1ccccc1)C(=O)N1CCC[C@@H]1C(=O)N1CCC2CCN(S(=O)(=O)c3ccccc3)CC21 (stereo not given in full) | 0.77% (inactive) |
| Nc1nc2ncccn2c1-c1ccccc1 | 5.34% (inactive) |
